# Assay results from PubChem BioAssay (NCI).
# The panel holds about 83,000 compounds, 20% with a hit somewhere; the sample as a whole holds those more often.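 Single-dose data. Exposure time 48 hours. Values below 10 considered active.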 Values without a mark were called inactive. Calls of active or inactive are those of the source.
# Columns and labels:
# Test in all cases: NCI-60 one-dose screen, 48 h (100 = growth as untreated, 0 = no growth, -100 = all killed)
# Conditions in all cases: 10 µM unless noted
# [1] = system: DU-145 prostate
# [2] = system: K-562 leukemia
# [3] = system: MALME-3M melanoma
# [4] = system: MDA-MB-231 breast
# [5] = system: RXF 393 renal
# [6] = system: SF-268 CNS
# [7] = system: SF-295 CNS
# [8] = system: SF-539 CNS
# [9] = system: UACC-257 melanoma
# [10] = system: M14 melanoma
# [11] = system: HCT-15 colon
# [12] = system: HT29 colon
# [13] = system: SNB-75 CNS
# [14] = system: SNB-19 CNS
# [15] = system: U251 CNS
# [16] = system: PC-3 prostate
# [17] = system: SK-MEL-5 melanoma
# [18] = system: UACC-62 melanoma
# [19] = system: LOX IMVI melanoma
# [20] = system: SK-MEL-28 melanoma
Compound,growth [1],growth [2],growth [3],growth [4],growth [5],growth [6],growth [7],growth [8],growth [9],growth [10],growth [11],growth [12],growth [13],growth [14],growth [15],growth [16],growth [17],growth [18],growth [19],growth [20]
Cc1ccccc1NC(=O)N/C(N)=N/c1nc(C)c(C)s1,11.2%,9.17% (active),57.1%,50.9%,0.637% (active),59.5%,8.66% (active),-26% (active),67.8%,24%,26.4%,16.6%,-33.2% (active),39.9%,21.3%,30.6%,40.5%,42.7%,37.8%,60.7%
O=S(=O)(O)c1ccc(N/N=C/c2ccccc2Cl)cc1,116%,95.6%,109%,118%,125%,103%,108%,101%,116%,99.9%,97%,100%,94.6%,109%,99.5%,99.2%,103%,111%,128%,111%
O=C(NCCCNc1cc(-c2cn(-c3ccccc3)nc2-c2cccc(O)c2)ccn1)c1ccc(F)cc1,48.4%,0.281% (active),-12.1% (active),-13.6% (active),15.9%,31.3%,-4.5% (active),13.9%,-51.7% (active),-41.8% (active),-4.32% (active),0.339% (active),10.9%,54.2%,15.6%,12.6%,-24.8% (active),-1.62% (active),21.5%,-34.8% (active)
O=C(CC(SCc1ccccc1)c1ccccc1)c1ccccc1 (stereo not given),95.5%,95.3%,98.5%,98.1%,86.4%,87.6%,94.1%,99%,111%,87%,74.4%,86.8%,87.9%,88.6%,86.5%,88.8%,97.3%,85.3%,85.6%,105%
COc1cccc(-c2nn(-c3ccccc3)cc2-c2ccnc(NCCCNC(=O)c3cccc(C(F)(F)F)c3)c2)c1,52.3%,18%,9.81% (active),23.6%,36%,57.4%,27.3%,30.6%,12.1%,28.2%,21%,8.77% (active),58.6%,45.3%,24.7%,13.3%,-64.4% (active),23.9%,28%,50.3%
Nc1ccc2c(c1)c(N)nn2C(=O)Nc1ccc(Cc2ccccc2)cc1,79.3%,-5.66% (active),75.3%,60.6%,99.8%,83.9%,48%,73.6%,79.1%,46.8%,44.5%,76.8%,126%,105%,59.9%,60.2%,71.7%,7.09% (active),40.3%,115%
CC(=O)OC1CCC2(C)C(=CC3C4CCC(=O)C4(C)CCC32)C1 (stereo not given),101%,95%,112%,98.2%,115%,96%,95.5%,99.1%,110%,98%,98.2%,99.7%,83.8%,98.6%,98.5%,101%,105%,101%,100%,102%
N#Cc1c(N)nn(C(=O)c2ccc(NC(=O)c3ccccn3)cc2)c1-c1ccc(Cl)cc1,3.96% (active),34.2%,-17.5% (active),61.1%,54%,-8.49% (active),54.9%,-27.8% (active),48%,17.1%,32.9%,18.1%,27.3%,23.4%,-39.2% (active),15.5%,25%,43.1%,30.5%,70.4%
COc1ccc(-c2nc3ccc4[nH]ncc4c3c3c2CCCC3)cc1B(O)O,45.9%,59.8%,75%,69.3%,6.38% (active),56.3%,56.3%,52.8%,88.5%,46.5%,34.4%,67.2%,18.9%,82.7%,78%,57.6%,73.8%,47.1%,40.4%,68.1%
O=C1Nc2ccccc2/C1=C/c1cn(C(=O)c2ccc(Cl)cc2)c2ccccc12,118%,85.7%,118%,77.7%,130%,99.9%,114%,99.4%,99.7%,102%,92.1%,110%,87.7%,99.1%,99.4%,95.7%,97.7%,89.3%,100%,93%
N#C/C(=C\c1ccc(Br)cc1)n1nnc2cc(F)c(F)cc21,15.6%,9.36% (active),65.7%,15%,2.12% (active),33.8%,98.6%,-2.33% (active),50.6%,18.1%,11.1%,13.2%,12.8%,50.5%,30%,31.2%,44.8%,13.3%,-49.1% (active),42.8%
CCc1ccccc1NC(=O)/C(C#N)=C/c1ccc(OC)cc1,100%,99.5%,104%,105%,126%,93.8%,91.9%,108%,108%,99.1%,101%,100%,99.3%,111%,106%,81.1%,96.3%,81.6%,102%,92.9%
C[C@H]1[C@H]2[C@H]3CC[C@@H]4[C@@]5(C)C/C(=C/c6ccco6)C(=O)C(C)(C)[C@@H]5CC[C@@]4(C)[C@]3(C)CC[C@]23CO[C@]1(C)[C@@H](C(=O)/C=C\c1ccco1)C3,111%,93.4%,23.5%,94.9%,98.4%,97.3%,107%,93.8%,31.5%,60.5%,112%,105%,88.2%,91.8%,83.4%,79.7%,55.7%,26%,93.6%,43.9%
CCC(CO)Nc1nc2ccc(Cl)cc2c2ccccc12 (stereo not given),84.9%,38.2%,85.8%,55.7%,4.53% (active),70.7%,74.8%,55.8%,97.5%,84.8%,57.1%,30.1%,18.8%,53.8%,51.3%,59.5%,68.4%,60.4%,67.2%,90.8%
Nc1cc2c3c(cccc3c1)C(=O)N(CCN1CCCC1)C2=O,28.4%,14.7%,41.5%,55.2%,48.2%,33.7%,44.5%,29%,51.3%,49.4%,30.3%,26.2%,48%,41.9%,28.9%,40.8%,9.37% (active),26.6%,11.9%,62.3%
